Here are results for 100 compounds from PubChem BioAssay AID1851 (National Center for Advancing Translational Sciences (NCATS), 2009).

Among all 16,000 compounds or so, about 5,100 (32%) were called active. Not shown: some 25% with an inconclusive outcome. The list shows a part of the results. A number with no mark means an inactive call. Calls follow the shape of the dose curve; as a rule, active = well fitted curve in the direction sought with a large enough effect; inconclusive = small, poorly fitted or top-dose-only effect, or effect the other way; inactive = no such curve, though single readings can be large or run the other way.
% is scaled to controls: 0 for no effect and ±100 for the full control effect.

Chain of Cytochrome P450 3A4 (Homo sapiens) (P08684 whole entry, looked up): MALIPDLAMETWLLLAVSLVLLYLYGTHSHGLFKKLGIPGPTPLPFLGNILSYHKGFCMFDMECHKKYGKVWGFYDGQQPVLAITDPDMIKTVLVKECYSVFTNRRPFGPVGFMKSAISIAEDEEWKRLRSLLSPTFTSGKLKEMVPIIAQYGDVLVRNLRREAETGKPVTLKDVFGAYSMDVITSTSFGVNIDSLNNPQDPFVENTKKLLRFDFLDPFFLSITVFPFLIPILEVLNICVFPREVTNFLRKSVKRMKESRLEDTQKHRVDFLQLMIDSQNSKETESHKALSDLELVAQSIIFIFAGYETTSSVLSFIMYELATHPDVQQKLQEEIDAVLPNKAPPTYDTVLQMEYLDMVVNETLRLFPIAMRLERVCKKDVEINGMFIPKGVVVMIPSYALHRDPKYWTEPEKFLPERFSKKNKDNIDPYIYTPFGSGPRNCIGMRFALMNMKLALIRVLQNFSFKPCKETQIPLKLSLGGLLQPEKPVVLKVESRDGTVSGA

The assay addresses Cytochrome P450 3A4 (Homo sapiens) (UniProt P08684). Briefly: Cytochrome panel assay with activity outcomes. To be noted: recombinant CYP, pro-luciferin dealkylation, luminescence, p450-cyp3a4; series mostly up to 57.1 µM.
For orientation: AC50 means the concentration giving half of the maximal activity seen. In the case of `CCc1ccccc1NC(=O)C1C(c2ccccc2)C1(Cl)Cl` (stereo not given), the AC50 is 15.8 µM (active).
`CC1(C)OCC([C@H](O)C2=CCCCC2=O)CO1`: the activity, negative = inhibition was -7.04% [at 11.4 µM].
For `Clc1ccccc1-c1nc(Nc2ccncc2)c2ccccc2n1`, the AC50 is 3.98 µM (active).
Same read-out and setting: in the case of `O=C(NCC1CCC(C(=O)O)CC1)OCc1ccccc1` (stereo not given) it was “inactive”; in that of `COc1ccc(CNC(=O)Nc2cccs2)cc1OC`, 22.4 µM (active).
Same read-out and setting: in the case of `CN1CCC(n2[nH]c(-c3ccccc3)c(Cc3ccccc3)c2=O)CC1` it was 3.98 µM (active).
For the compound `COc1ccc(-c2c(C)oc3c(CN4CCN(CCO)CC4)c(O)ccc3c2=O)cc1OC`, the activity, negative = inhibition is -0.572% [at 11.4 µM].
On to `Cc1noc(C)c1C(=O)N1CCC2(CC1)CN(c1ccccc1)C2`, for which the AC50 entry is “inactive”.
In the case of `CC(C)(C)NC(=O)CN(Cc1cccs1)C(=O)CCC(=O)Nc1nccs1`, the AC50 is 4.47 µM (active).
With `CCc1ccccc1NC(=S)NCc1ccc2c(c1)OCO2`, the AC50 was 4.47 µM (active).
Still for that read-out and setting: in the case of `OC(COc1ccc(OCC(O)CN2CCCCCC2)cc1)CN1CCCCCC1` (stereo not given) it was “inactive”; in that of `Cc1ccc(N(C(=O)C(F)(F)F)C(C(=O)NC2CCCCC2)c2cccs2)cc1C` (stereo not given), 6.31 µM (active).
On the same count and under the same terms, as for `COc1ccc(/C=N/n2cnc3c([nH]c4ccc(Br)cc43)c2=O)cc1CN1CCOCC1`, the figure is 5.01 µM (active).
For the compound `COc1ccc(S(=O)(=O)N/N=C(/C)c2cccc(NC(=O)c3ccccc3Cl)c2)cc1`, the concentration at half-maximal activity (AC50) is 2.24 µM (active).
On to `CC1(C)C(=O)C(c2ccccc2)=C2CN3C(=O)N(CCc4ccccc4)C(=O)C3(Cc3ccc(C(F)(F)F)cc3)C=C21` (stereo not given), for which the AC50 is 2 µM (active).
Still for that read-out and setting: in the case of `O=C1C2C3C=CC(C3)C2C(=O)N1c1ncn[nH]1` (stereo not given) it was “inactive”; in that of `NCC[C@H](O)C(=O)N[C@H]1C[C@@H](N)[C@@H](O[C@H]2O[C@@H](CN)[C@@H](O)[C@@H](O)[C@@H]2O)[C@@H](O)[C@@H]1O[C@H]1O[C@@H](CO)[C@@H](O)[C@@H](N)[C@@H]1O`, “inactive”; in that of `COc1nnc(OC)c2ccccc12`, “inactive”.
`Cc1ccc(S(=O)(=O)N(C)c2cc(S(=O)(=O)N3CCC(C)CC3)c(C)cc2C)cc1`: the AC50 was 2.51 µM (active).
Turning to `C=C1C(=O)C=C2CN(C(=O)c3ccccc3)[C@@](Cc3ccc(F)cc3)(C(=O)OC)[C@@H]12`, the AC50 was 7.94 µM (active).
Consider `O=C(CSc1ccccc1)Nc1ccc(NC(=O)c2ccco2)cc1`, for which the AC50 result is “inactive”.
Same read-out and setting: as for `Cn1c(-c2ccc(Br)cc2)cnc1NCc1cccnc1`, the figure is 3.98 µM (active); as for `O=C(COc1ccc(/C=N/NC(=O)c2ccccc2)cc1)Nc1ccc([N+](=O)[O-])cc1`, “inactive”; as for `O=c1[nH][nH]c(C(F)(F)F)c1C=Nc1cccc(Cl)c1`, “inactive”.
On the same count and under the same terms, as for `Cn1c(=O)c2c(ncn2C[C@@H](O)CO)n(C)c1=O`, the entry is “inactive”; as for `CN1CCc2ccccc2[C@@H]1Cc1ccccc1NC(=O)c1sc2ccccc2c1Cl`, 1.58 µM (active).
Still for that read-out and setting: in the case of `CCNc1nc(NCC)nc(ON=C(C)C)n1` it was “inactive”.
With `C[C@H](NCCc1ccc(O)cc1)[C@@H](O)c1ccc(O)cc1`, the AC50 result is “inactive”.
The same measure, in the same setting: as for `CC(C)N1CCC(=NNC(=O)c2ccc(Br)o2)CC1`, the figure is 15.8 µM (active).
The same measure, in the same setting: as for `CCOC(=O)NC(NC(=O)OCC)C(=O)c1ccc(F)cc1`, the entry is “inactive”.
On to `Cc1ccc(/C=C/C(=O)c2nc3ccccc3[nH]2)cc1`, for which the activity, negative = inhibition was -18.1% [at 2.29 µM].
Take `O=C1CC[C@](CCc2nc3ccccc3[nH]2)(c2ccccc2)C(=O)N1`: the activity, negative = inhibition was -26.9% [at 11.4 µM].
On to `Cc1cc2nc(CCN(C(=S)NCC(C)C)C3CCCC3)[nH]c2cc1C`, for which the AC50 is 17.8 µM (active).
Still for that read-out and setting: as for `CC(=O)NC1(c2ccc(F)cc2)CCN(C(=O)Nc2ccc(F)cc2F)CC1`, the entry is “inactive”; as for `O=C(/C=C/c1ccc2ccccc2c1)c1ccoc1`, “inactive”.
For the compound `CC(=O)Nc1nnc(SCc2ccc(F)cc2)s1`, the AC50 result is “inactive”.
Regarding `CN(c1ccc(C(=O)NCC2CCCO2)cc1)S(=O)(=O)c1ccccc1` (stereo not given), the AC50 result was “inactive”.
Still for that read-out and setting: in the case of `COc1ccccc1N1CCN(C(=O)/C=C/c2ccc3c(c2)OCO3)CC1` it was 3.55 µM (active); in that of `N#Cc1cccc(-c2cc(NCc3ccccc3)ncn2)c1`, “inactive”.
Same read-out and setting: as for `CC1CCCC(C)N1C(=O)c1ccccc1Nc1ccc(SC(F)F)cc1` (stereo not given), the figure is 10 µM (active); as for `CCCCCCN1Cc2ccccc2C1`, “inactive”; as for `COc1ccccc1NCc1nnc(SCC(=O)N/N=C/c2ccco2)n1-c1ccc(Cl)cc1Cl`, 5.01 µM (active).
Still for that read-out and setting: as for `CC1CCN(c2ccccc2NC(=S)NC(=O)c2cccs2)CC1`, the figure is 15.8 µM (active).
For the compound `O[C@]1(c2ccccc2)c2ccccc2NC2=NCCN21`, the activity, negative = inhibition was 3.31% [at 11.4 µM].
Regarding `CN1CCN(c2ncc3nc(-c4cccc(C#N)c4)c(=O)n(Cc4ccc(F)cc4)c3n2)CC1`, the AC50 was 20 µM (active).
Turning to `C=CCOC(=O)/C(=C\c1cccc2ccccc12)NC(=O)c1ccccc1`, the AC50 is 0.2 µM (active).
Still for that read-out and setting: in the case of `COC(=O)N1CCC2(CCCN(Cc3ccccc3)C2)CC1` it was “inactive”.
Take `O=C(Nc1ccc(Br)cc1)C1CCC(=O)N1Cc1ccccc1Cl` (stereo not given): the activity, negative = inhibition is -3.06% [at 11.4 µM].
Regarding `O=C(COc1ccccc1Cl)NC(=S)Nc1cccc(NC(=O)c2ccccc2Cl)c1`, the activity, negative = inhibition was 7.56% [at 2.29 µM].
With `COc1ccc(NC(=O)COc2ccc(CNCCCN3CCOCC3)cc2OC)cc1`, the AC50 result is “inactive”.
With `Cn1c(=O)c2nc(-c3ccccc3)oc2c2ccccc21`, the AC50 is 12.6 µM (active).
As for `COc1ccc(/C(O)=C2/C(=O)C(=O)N(CCN3CCOCC3)C2c2ccc(C)cc2)cc1` (stereo not given), the AC50 entry is “inactive”.
For `Cc1cccc(CSc2cccc3cccnc23)c1`, the AC50 result is “inactive”.
Turning to `C=CC[C@@H]1C=C[C@H](O/N=C(\C)CCN2CCCCc3nc(C)c(C)cc32)[C@H](CO)O1`, the AC50 is 3.98 µM (active).
As for `CC1(C)c2ssc(=S)c2-c2ccccc2N1C(=O)CSC1=NCCS1`, the AC50 is 1.78 µM (active).
On the same count and under the same terms, in the case of `CCOC(=O)C(=Cc1ccc(F)cc1)C(=O)OCC` it was “inactive”; in that of `CC(=O)OCc1c(C(F)(F)F)nn(C)c1Sc1ccccc1`, “inactive”; in that of `c1cncc(-c2cncnc2-n2ccnc2)c1`, 7.94 µM (active).
Regarding `COc1ccc(-c2ccc(C(=S)N3CCN(C(C)=O)CC3)o2)cc1`, the AC50 was 25.1 µM (active).
`Cn1c(=O)[nH]c(=O)c2c1nc(CN1CCOCC1)n2CCCO`: the AC50 result is “inactive”.
For the compound `CC(C)(C)c1ccc(OCC(=O)O)c(Cl)c1`, the activity, negative = inhibition is -2.41% [at 11.4 µM].
Take `COC(=O)C1(Cc2ccccc2)C=C2C(=C(C(C)C)C(=O)C2C)CN1` (stereo not given): the AC50 was 7.94 µM (active).
With `O=C(Nc1cc(-c2nc3ccccc3s2)ccc1Cl)c1ccc2c(c1)OCO2`, the AC50 was 2.24 µM (active).
As for `Cn1cccc1C(=O)N1CCC[C@@]2(CCN(Cc3ccc(C#N)cc3)C2)C1`, the AC50 was 12.6 µM (active).
Turning to `Cc1ncc(COP(=O)(O)O)c(C)c1O`, the activity, negative = inhibition was -9.44% [at 11.4 µM].
As to `C1CCN(CC[C@@H]2CCCCN2)CC1`, the activity, negative = inhibition is -2.6% [at 11.4 µM].
On to `COc1ccc(CSC2=C(C#N)C(=O)NC3(CCCCC3)S2)cc1`, for which the activity, negative = inhibition is -12.2% [at 11.4 µM].
Turning to `COC(=O)C1=C(C)NC(C)=C([N+](=O)[O-])[C@@H]1c1ccccc1C(F)(F)F`, the AC50 is 12.6 µM (active).
For the compound `CO/N=C\[C@@H](OC)[C@H](C)/C=C\CC(=O)OC`, the activity, negative = inhibition is -11.6% [at 11.4 µM].
As for `N#Cc1c(NC(=O)CCC(=O)O)ccc2ccccc12`, the activity, negative = inhibition was -1.16% [at 11.4 µM].
The same measure, in the same setting: as for `CC(C)=CCNc1ncnc2nc[nH]c12`, the figure is -14.9% [at 11.4 µM].
Same read-out and setting: in the case of `COCCN1C(=O)c2ccccc2C(C(=O)Nc2ccc3c(c2)OCCO3)C1c1ccc(F)cc1` (stereo not given) it was -22.8% [at 2.29 µM].
`CC(C)Cc1ccc([C@H](C)C(=O)O)cc1`: the AC50 result is “inactive”.
Still for that read-out and setting: as for `COc1cc(-c2nnc(SCC(=O)Nc3ccc4c(c3)OCCO4)o2)cc(OC)c1OC`, the figure is 8.91 µM (active).
`CCN1CCCC1CNC(=O)CSCc1nc(-c2ccccc2C)oc1C` (stereo not given): the AC50 is 6.31 µM (active).
In the case of `CN1CCN(c2nc(-c3cccc(C#N)c3)nc3ccccc23)CC1`, the AC50 is 15.8 µM (active).
For `COc1ccccc1CNc1ccnc(-c2ccccc2OC)n1`, the AC50 is 15.8 µM (active).
The same measure, in the same setting: as for `CCCCCCCOC1(c2ccccc2)OC(=O)c2ccccc21` (stereo not given), the entry is “inactive”; as for `COCCn1c(=O)c(-c2ccc(Cl)cc2)nc2cnc(N3CCOCC3)nc21`, “inactive”.
Regarding `NC(=O)OC[C@H](O)COc1ccc(Cl)cc1`, the activity, negative = inhibition is -3.48% [at 25.6 µM].
Still for that read-out and setting: as for `O=C(O)CCC(O)=C1S(=O)(=O)OCCOS1(=O)=O`, the figure is 2.08% [at 11.4 µM].
With `O=C(CSc1nnc(-c2ccc(Cl)cc2Cl)n1C1CCCCC1)NC1CCS(=O)(=O)C1` (stereo not given), the AC50 is 10 µM (active).
The same measure, in the same setting: as for `C/C(=N\NC(=O)CSCc1ccc(Cl)cc1)c1ccc2c(c1)OCCO2`, the figure is 14.1 µM (active); as for `NC1=NC(=O)/C(=C/c2cccs2)S1`, “inactive”.
Take `O=c1[nH]c(=O)n([C@@H]2C[C@H](O)[C@H](CO)O2)cc1I`: the AC50 result was “inactive”.
Regarding `O=C(NC1CCCCC1)c1ccc(COCC(F)(F)F)o1`, the AC50 entry is “inactive”.
For the compound `Clc1ccc(COc2ccccn2)cc1Cl`, the activity, negative = inhibition was -7.19% [at 2.29 µM].
On the same count and under the same terms, in the case of `CC(C)C(=O)NC(=S)Nc1ccccc1C(=O)Nc1ccccc1` it was 11.2% [at 2.29 µM].
As for `COc1ccc(OC)c2[nH]c(=O)c(CCNS(=O)(=O)c3ccc(C)cc3)cc12`, the AC50 was 7.94 µM (active).
Same read-out and setting: as for `CC1(C)Oc2cc(N)c([N+](=O)[O-])cc2O1`, the entry is “inactive”.
As for `Oc1ccccc1C(Sc1nc2ccccc2s1)Sc1nc2ccccc2s1`, the activity, negative = inhibition was -6.59% [at 11.4 µM].
For the compound `Cc1cc(C2CCCCC2)n(O)c(=O)c1`, the activity, negative = inhibition was -26.4% [at 25.6 µM].
Consider `COc1ccc(/C=C(\C#N)C(N)=O)c(OC)c1`, for which the AC50 is 2.51 µM (active).
`c1ccc(SCCc2ccncc2)cc1`: the AC50 is 2.51 µM (active).
Consider `COC(=O)[C@@H]1C[C@H]1[C@@H](NC(=O)Oc1ccc(F)cc1)c1ccccc1`, for which the AC50 was 12.6 µM (active).
The same measure, in the same setting: as for `COc1ccc(CNC(=O)/C=C/c2ccc(OCCCF)cc2)cc1`, the figure is 5.01 µM (active); as for `CC(C)(C)CNC(CO)C12CC3CC(CC(C3)C1)C2` (stereo not given), “inactive”.
As to `CN1C(=O)C[C@H](c2ccccc2)C1=O`, the activity, negative = inhibition is -5.93% [at 25.6 µM].
`O=C(O)CCC(=O)Nc1ccc2ccccc2c1`: the activity, negative = inhibition was -3.97% [at 11.4 µM].
For `CN1CCC[C@@H](CC2c3ccccc3Sc3ccccc32)C1`, the activity, negative = inhibition was -7.59% [at 25.6 µM].
